This note sets out measurements from PubChem BioAssay AID720706 (Broad Institute, 2013).

SMILES strings stand for the structures. Screen size: about 350,000 compounds; about 5,500 (1.6%) were called active.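 Rule for the calls: active = significant combined selectivity score with lowered wild-type GFP, culture density cut under 30%, mutant RFP and density less affected; inactive = any of these conditions unmet.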 Many of the other results were omitted from the sample, so actives are more common in it than they were.

The assay is described as follows: GFP drop in mixed WT/humanized-ribosome E. coli culture – GFP/RFP fluorescence, OD600, single point, bacterial rRNA inhibitor project, primary screen (AID 720706). Conditions: E. coli WT GFP vs humanized-ribosome RFP mutants, 24 h; GFP signal change (wild-type ribosome): stronger effect = lower value, DMSO median 0, no signal -100; OD600 change: measured here: OD600 growth, DMSO median 0, no signal -100; RFP signal change: measured here: RFP humanized mutant strains, DMSO median 0, no signal -100, concentration not given here.
As for `O=C(CCN1CCCCC1)NCC[C@@H]1CC[C@H](NS(=O)(=O)c2cccc(Cl)c2)[C@H](CO)O1`, the GFP signal change (wild-type ribosome) was 3.52% (inactive), the OD600 change came out at 6.73% and the RFP signal change was 1.99%.

Consider `Cc1ccccc1-c1ccc2c(c1)O[C@@H](CN(C)C(=O)Nc1ccc(F)cc1)[C@H](C)CN([C@@H](C)CO)S2(=O)=O`, for which the GFP signal change (wild-type ribosome) was -3.25% (inactive), the OD600 change is -11.6% and the RFP signal change is -1.01%.

Turning to `S=C(NNC(=S)NC1CC2C=CC1C2)NC1CC2C=CC1C2` (stereo unspecified), the GFP signal change (wild-type ribosome) is -47.5% (active), the OD600 change was -15.1% and the RFP signal change is -13.4%.

`C[C@@H]1CN([C@@H](C)CO)S(=O)(=O)c2ccc(Br)cc2O[C@H]1CN(C)S(=O)(=O)c1ccccc1`: the GFP signal change (wild-type ribosome) was -30.9% (inactive), the OD600 change was -59.2% and the RFP signal change was 14%.

In the case of `CCNC(=S)N1CCN(CCN=CC2=C(O)CC(C)(C)CC2=O)CC1`, the GFP signal change (wild-type ribosome) was 9.96% (inactive), the OD600 change stood at 0.25% and the RFP signal change was -7.06%.

Consider `O=C(C1CCOCC1)N1C[C@H]2[C@@H](c3ccccc31)[C@@H](CO)N2Cc1ccccc1`, for which the GFP signal change (wild-type ribosome) is -1.33% (inactive), the OD600 change turned out to be 0.79% and the RFP signal change came to -0.998%.

`C[C@@H]1CN([C@H](C)CO)C(=O)c2cc(NC(=O)CCN3CCOCC3)ccc2O[C@H]1CN(C)Cc1ccc(Oc2ccccc2)cc1`: the GFP signal change (wild-type ribosome) was -0.524% (inactive), the OD600 change is 2.21% and the RFP signal change stood at -0.41%.

For the molecule `C=CCOC(=O)c1ccccc1C(=O)OCC=C`, the GFP signal change (wild-type ribosome) is 7.54% (inactive), the OD600 change was 7.92% and the RFP signal change came to 12%.

Consider `C[C@@H]1CN([C@H](C)CO)S(=O)(=O)c2ccc(-c3ccccc3)cc2O[C@@H]1CN(C)C(=O)CC1CC1`, for which the GFP signal change (wild-type ribosome) is -1.82% (inactive), the OD600 change was -12.8% and the RFP signal change amounted to 1.01%.

For `C[C@@H]1CN([C@H](C)CO)C(=O)c2cc(-c3cccc(F)c3)cnc2O[C@H]1CN(C)C(=O)Nc1ccccc1F`, the GFP signal change (wild-type ribosome) was -2.5% (inactive), the OD600 change stood at -5.06% and the RFP signal change was -1.42%.

For the molecule `O=C(CCC(=O)c1cccs1)NC1CCCCCC1`, the GFP signal change (wild-type ribosome) was 13.3% (inactive), the OD600 change is 16.6% and the RFP signal change was 0.589%.

For `Cc1nn(C)c(C)c1S(=O)(=O)N1CCC(CO)(Cc2ccc(Cl)cc2)CC1`, the GFP signal change (wild-type ribosome) is -22% (active), the OD600 change is -16.9% and the RFP signal change turned out to be 0.06%.

As for `C=CCn1c(-c2ccccc2OCC)n[nH]c1=S`, the GFP signal change (wild-type ribosome) is 3.63% (inactive), the OD600 change worked out at 4.05% and the RFP signal change was 2.66%.

In the case of `Cc1ccc(S(=O)(=O)Nc2ccc3c(c2)C(=O)N([C@@H](C)CO)C[C@H](C)[C@@H](CN(C)S(=O)(=O)c2ccc(C)cc2)O3)cc1`, the GFP signal change (wild-type ribosome) was 0.928% (inactive), the OD600 change is 0.52% and the RFP signal change is 1.47%.

In the case of `O=S(=O)(Cc1ccccc1)NCC[C@@H]1CC[C@@H](NS(=O)(=O)c2ccccc2)[C@@H](CO)O1`, the GFP signal change (wild-type ribosome) is -0.181% (inactive), the OD600 change is 0.151% and the RFP signal change was 1.58%.

Consider `C[C@@H]1CN([C@H](C)CO)C(=O)c2cc(-c3cccc(F)c3)cnc2O[C@@H]1CN(C)C`, for which the GFP signal change (wild-type ribosome) was 2.27% (inactive), the OD600 change is 6.45% and the RFP signal change was -2.92%.

Take `O=C(O)Cc1ccc(NC(=O)Nc2cccc3ccccc23)cc1`: the GFP signal change (wild-type ribosome) is -0.412% (inactive), the OD600 change was 0.56% and the RFP signal change worked out at -3.8%.

For the molecule `COc1ccc(OC)c(/C=C/C(=O)c2ccc3c(c2)OCO3)c1`, the GFP signal change (wild-type ribosome) was 0.015% (inactive), the OD600 change was -9.29% and the RFP signal change is -8.02%.

Regarding `C[C@@H]1CN([C@H](C)CO)S(=O)(=O)c2ccc(C3=CCCC3)cc2O[C@H]1CN(C)Cc1ccccc1F`, the GFP signal change (wild-type ribosome) was -1.53% (inactive), the OD600 change turned out to be 5.49% and the RFP signal change is -3.33%.

For the molecule `CCNC(=O)[C@H]1[C@H](CO)[C@H]2Cn3c(ccc(C4=CCCC4)c3=O)[C@@H]1N2S(=O)(=O)c1cn(C)cn1`, the GFP signal change (wild-type ribosome) is 2.88% (inactive), the OD600 change was found to be 2.51% and the RFP signal change was -2.3%.

On to `COC(=O)c1cc(OC)ccc1-c1ccc(OC)cc1`, for which the GFP signal change (wild-type ribosome) is -32.6% (active), the OD600 change is -15.3% and the RFP signal change amounted to -6.08%.

As to `Cc1ccc(C(=O)OCC(=O)NCc2cc(C)c(O)c(C)c2)cc1S(=O)(=O)N1CCCCC1`, the GFP signal change (wild-type ribosome) is -24.5% (active), the OD600 change was -17% and the RFP signal change was -2.51%.

As for `C[C@H]1CCCCO[C@H](CN(C)C(=O)Nc2ccccc2)[C@@H](C)CN([C@@H](C)CO)C(=O)c2cc(NC(=O)c3ccncc3)ccc2O1`, the GFP signal change (wild-type ribosome) was -0.767% (inactive), the OD600 change was determined as -2.38% and the RFP signal change was determined as -0.401%.

In the case of `COc1ccc(CNC(=O)C2CCN(C(=O)c3ccco3)CC2)cc1`, the GFP signal change (wild-type ribosome) was -1.02% (inactive), the OD600 change worked out at 2.41% and the RFP signal change was 0.192%.

Regarding `CCn1c(C)c(C)c2cc(C(=O)N3CCN(c4cccc(C)c4C)CC3)ccc21`, the GFP signal change (wild-type ribosome) was 13.4% (inactive), the OD600 change was -10.1% and the RFP signal change was 8.15%.

With `Cc1c(C(=O)NCCN2CCOCC2)sc2nc(-c3ccc(F)cc3)cn12`, the GFP signal change (wild-type ribosome) was -16.9% (active), the OD600 change was -2.55% and the RFP signal change is 3.25%.

In the case of `COC(=O)c1c(C)cc(O)c(C)c1O`, the GFP signal change (wild-type ribosome) is -0.355% (inactive), the OD600 change came out at 5.33% and the RFP signal change is 0.38%.

For `O=C(C[C@H]1C[C@H]2c3cc(NC(=O)C4CCOCC4)ccc3O[C@H]2[C@@H](CO)O1)NCC1CC1`, the GFP signal change (wild-type ribosome) is 2.89% (inactive), the OD600 change is 8.38% and the RFP signal change was determined as -2.18%.

For `C[C@@H](NC(=O)C[C@@H]1CC[C@H]2[C@@H](COC[C@@H](O)CN2C(=O)Nc2cccc(F)c2)O1)c1ccccc1`, the GFP signal change (wild-type ribosome) is -11.5% (inactive), the OD600 change is -6.23% and the RFP signal change is 5.17%.

With `CCC(C)N(C)C1CCN(C(=S)Nc2ccc(OC)cc2)CC1` (stereo unspecified), the GFP signal change (wild-type ribosome) is 6.68% (inactive), the OD600 change was -2.86% and the RFP signal change amounted to -3.62%.

Turning to `O=C(c1ccccc1)N1CC(=O)N2[C@@H](CO)[C@H](c3ccc(C#CC4CC4)cc3)[C@@H]2C1`, the GFP signal change (wild-type ribosome) was 4.2% (inactive), the OD600 change came out at 0.601% and the RFP signal change is -2.44%.

As for `CCC(=O)Nc1ccc2c(c1)OC[C@H](C)N(Cc1ccccc1OC)C[C@@H](C)[C@@H](OC)CN(C)C2=O`, the GFP signal change (wild-type ribosome) was 0.179% (inactive), the OD600 change was 4.08% and the RFP signal change came to 2.06%.
